From PubChem BioAssay AID639 (Emory University Molecular Libraries Screening Center, 2007) come the findings set out here.

In all, about 86,000 compounds went through this assay and about 1,200 (1.4%) were called active. The sample holds actives, similar compounds and a random draw of the others, so the mix is not that of the screen. A number with no mark means an inactive call. Rule as the data show it: active = activity above about 200%; inactive = the rest.

Chain of Estrogen receptor (Homo sapiens) (P03372 whole entry, looked up, the tested form may be a part): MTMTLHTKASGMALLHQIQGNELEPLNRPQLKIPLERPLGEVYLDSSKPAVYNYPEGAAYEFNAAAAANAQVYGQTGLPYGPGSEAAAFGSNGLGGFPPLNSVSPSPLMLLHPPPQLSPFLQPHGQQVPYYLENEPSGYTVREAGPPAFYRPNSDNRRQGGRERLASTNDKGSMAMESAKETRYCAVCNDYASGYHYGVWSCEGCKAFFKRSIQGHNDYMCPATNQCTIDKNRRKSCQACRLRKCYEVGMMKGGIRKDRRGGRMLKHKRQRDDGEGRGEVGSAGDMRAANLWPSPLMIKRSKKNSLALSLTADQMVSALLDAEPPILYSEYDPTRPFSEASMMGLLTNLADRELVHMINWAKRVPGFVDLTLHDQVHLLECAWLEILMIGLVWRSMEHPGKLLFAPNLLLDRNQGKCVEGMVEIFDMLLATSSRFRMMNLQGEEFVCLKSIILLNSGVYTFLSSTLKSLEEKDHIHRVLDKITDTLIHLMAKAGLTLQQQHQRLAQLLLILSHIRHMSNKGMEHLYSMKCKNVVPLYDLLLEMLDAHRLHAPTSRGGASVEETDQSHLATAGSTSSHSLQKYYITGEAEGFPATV

This experiment has as its target Estrogen receptor (Homo sapiens) (UniProt P03372). Kind of experiment: enhancers of ERα–SRC-1 coactivator binding, primary screen, biochemical, TR-FRET, ERα LBD, low estradiol (AID 639).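 Also: binding measured in presence of low estradiol as agonist stimulus; 0% = peptide alone without receptor and 100% = receptor with peptide.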 The note with it: TR-FRET ERalpha-LBD/SRC-Cy5 coactivator binding, 2 h; at 25.6 µM; hits give high values; 100 = basal binding, no effect. (In general: In TR-FRET formats the signal depends on donor and acceptor labels being close together.)
As to `O=C(CO/N=C/c1ccccc1O)NNC(=O)c1ccccc1Cl`, the coactivator binding (% of control) was 102%.

Regarding `CCN1C(=O)/C(=C\N2CCOCC2)SC1=S`, the coactivator binding (% of control) was 93%.

In the case of `c1ccc(CCn2nnnc2CN2CCN(C3CCCC3)CC2)cc1`, the coactivator binding (% of control) was 110%.

Regarding `COc1ccc(N2CCN(C(=O)CCc3nc(-c4ccc(C)cc4)no3)CC2)cc1`, the coactivator binding (% of control) was 106%.

As to `COc1ccc(CC(=O)Nc2ccc(-c3nnc(-c4ccccc4)o3)cc2)cc1`, the coactivator binding (% of control) is 184%.

In the case of `CN(C)c1ccnc2sc3c(=O)n(-c4ccc(Cl)cc4)cnc3c12`, the coactivator binding (% of control) is 162%.

As for `CC1CCc2c(sc3nc4n(c(=O)c23)CCS4)C1` (stereo not given), the coactivator binding (% of control) was 96.2%.

As for `CCN1CCN(Cc2c(O)ccc3c(=O)c(-c4ccc(OC)c(OC)c4)c(C(F)(F)F)oc23)CC1`, the coactivator binding (% of control) is 109%.

`CO/N=C(/CS(=O)(=O)c1ccc(Br)cc1)c1ccc(OC)cc1`: the coactivator binding (% of control) was 94.8%.

Take `CC1Cc2ccccc2N1C(=O)c1cc2sccc2n1Cc1ccccc1` (stereo not given): the coactivator binding (% of control) was 200%.

Consider `Cc1ccc(NC(=S)NC(NC(=O)Cc2cccc3ccccc23)C(Cl)(Cl)Cl)cc1` (stereo not given), for which the coactivator binding (% of control) is 77.9%.

As for `Cc1nc2c(-c3ccc(F)cc3)c(C)nn2c(C)c1CCC(=O)NCc1ccco1`, the coactivator binding (% of control) was 96.1%.

In the case of `Cc1ccc(C)c(N2C(=O)CS/C2=N\NC(=O)c2ccccc2Cl)c1`, the coactivator binding (% of control) is 102%.

With `OC(COc1ccc2ccccc2c1)Cn1cncn1` (stereo not given), the coactivator binding (% of control) was 100%.

For `Cc1cccc(-c2nc3c(c(SCC(=O)N4CCOCC4)n2)CCCC3)c1`, the coactivator binding (% of control) was 94.4%.

Consider `Cc1nc(SCC(=O)Nc2cc(C)on2)c2c3c(sc2n1)CCCC3`, for which the coactivator binding (% of control) was 128%.

`COc1ccc(OC)c(C(=O)CSc2nnc(-c3cccs3)o2)c1`: the coactivator binding (% of control) was 125%.

Regarding `Cc1cccc(N(C(=O)c2ccc(CN3CCOCC3)o2)C(C(=O)NC2CCCCC2)c2ccc(F)cc2)c1` (stereo not given), the coactivator binding (% of control) is 114%.

Turning to `NC(=O)c1sc2nc3c(c(-c4ccccc4)c2c1N)CCC3`, the coactivator binding (% of control) is 80.3%.

For `CC(N)C12CC3CC(CC(O)(C3)C1)C2` (stereo not given), the coactivator binding (% of control) was 105%.

For `COc1ccc(CCNC(=O)CN(c2ccccc2)S(C)(=O)=O)cc1OC`, the coactivator binding (% of control) is 76.4%.

Consider `CCc1ccc(CNC(=O)C2CC(=O)N(CCc3ccc(C)cc3)C2)cc1` (stereo not given), for which the coactivator binding (% of control) was 115%.

For the compound `CCSc1nnc(NC(=O)Cc2ccccc2OC)s1`, the coactivator binding (% of control) was 246% [fluorescence artefact?] (active).

With `Cc1ccc(NC(=O)CSc2nnc(-c3cnccn3)n2Cc2ccco2)cc1C`, the coactivator binding (% of control) is 335% (active).

For `O=C(CSc1nnc(-c2cnccn2)n1Cc1ccco1)c1ccc(Cl)c(Cl)c1`, the coactivator binding (% of control) was 137%.

Regarding `Cc1cc(C)c2c(n1)nn1c(N3CCN(c4cccc(Cl)c4)CC3)cc(C)nc21`, the coactivator binding (% of control) was 169%.

Take `CCOc1cccc(NC(=O)Cn2nc(-c3ccc4c(c3)OCCO4)ccc2=O)c1`: the coactivator binding (% of control) was 214% (active).

Consider `CC(C)c1nc2oc3c(N4CCN(C)CC4)ncnc3c2c2c1CCC2`, for which the coactivator binding (% of control) is 373% [fluorescence artefact?] (active).

As for `N#CC(=C1SC=CS1)c1nc(-c2ccccc2)cs1`, the coactivator binding (% of control) is 206% (active).

With `CCc1c(-c2ccccc2)nc(N)c(C#N)c1-c1cccs1`, the coactivator binding (% of control) was 95.7%.

Consider `CCOc1ccc(NC(=O)Nc2cc(C)on2)cc1`, for which the coactivator binding (% of control) was 107%.

As to `Cc1cc(C)n(-c2nc(SCC(=O)N3CCCC3)c3c4c(sc3n2)CCCC4)n1`, the coactivator binding (% of control) is 93.8%.

As for `COc1ccc(C(C)=O)cc1CN1C(=O)NC2(CCCCC2C)C1=O` (stereo not given), the coactivator binding (% of control) was 128%.

In the case of `COc1ccc(C(=O)Nc2nc(-c3ccc(S(=O)(=O)N4CCOCC4)cc3)cs2)cc1`, the coactivator binding (% of control) was 492% [fluorescence artefact?] (active).

Regarding `Cc1nc(N2CCN(c3ncccn3)CC2)c2oc3ccccc3c2n1`, the coactivator binding (% of control) is 207% [fluorescence artefact?] (active).

With `COc1ccc(N2CCN(C(=O)CSc3nc4cc(OC)c(OC)cc4cc3C#N)CC2)cc1`, the coactivator binding (% of control) was 101%.

Take `CCOc1ccc(NC(=O)C2CCCN(C(=O)Nc3ccccc3)C2)cc1` (stereo not given): the coactivator binding (% of control) is 106%.

As for `CCOc1ccccc1C1C(C(=O)OC)=CN(C)C=C1C(=O)OC`, the coactivator binding (% of control) was 93.7%.

For `c1ccc(C(c2ccccc2)N2CCN(Cc3nnnn3C3CCCCC3)CC2)cc1`, the coactivator binding (% of control) was 209% [fluorescence artefact?] (active).

As to `CC(Oc1ccc(Cl)cc1)C(=O)OCC(=O)Nc1ncc(Cl)cc1Cl` (stereo not given), the coactivator binding (% of control) is 103%.

For `C=CCn1c(SCc2c(C)noc2C)nc2sc3c(c2c1=O)CCC(C)C3` (stereo not given), the coactivator binding (% of control) is 93.6%.

Consider `CCOc1ccc(-c2nnn(CC(=O)N3CCN(c4ccc(OC)cc4)CC3)n2)cc1OCC`, for which the coactivator binding (% of control) was 87.8%.

Regarding `COc1ccc(C2CC(c3cccs3)=Nc3ccccc3S2)cc1OC` (stereo not given), the coactivator binding (% of control) was 94.7%.

As for `Cc1cccc(NC(=O)c2sc3nc4c(c(-c5ccco5)c3c2N)CCC4)c1`, the coactivator binding (% of control) is 104%.

Take `CCOCCCNC(=O)C(NC(=O)c1ccc(=O)[nH]c1)c1ccc(C)cc1` (stereo not given): the coactivator binding (% of control) was 107%.

On to `N#C/C(=C1\CCCN1)c1nc(-c2ccccc2)cs1`, for which the coactivator binding (% of control) was 116%.

As for `CCOC(=O)c1nnn(-c2nonc2OC)c1-c1ccccc1`, the coactivator binding (% of control) is 102%.

`C/C(=N\NS(=O)(=O)c1ccc(Br)cc1)c1cccs1`: the coactivator binding (% of control) was 101%.

For `CCN(CC)C(=O)CSc1nnc(CNc2ccc(F)cc2)n1Cc1ccco1`, the coactivator binding (% of control) is 86.8%.

As to `Cn1c(C(=O)NCCCN2CCN(c3cccc(Cl)c3)CC2)cc2c(=O)n(C)c3ccccc3c21`, the coactivator binding (% of control) is 132%.

For `COc1ccc(-c2nn3c(-c4ccccc4)nnc3s2)cc1OC`, the coactivator binding (% of control) was 123%.

As for `CCOc1cc(C2C(C(=O)OC)=CN(C3CCCC3)C=C2C(=O)OC)cc(Br)c1O`, the coactivator binding (% of control) is 210% [fluorescence artefact?] (active).

Consider `COCCCNC(=O)CN1CCN(Cc2ccccc2Cl)C1=O`, for which the coactivator binding (% of control) is 107%.

Regarding `Cc1cc(C)n(-c2nc(O)cc(=O)[nH]2)n1`, the coactivator binding (% of control) is 103%.

Regarding `O=C1/C(=C/c2cccs2)CCc2ccccc21`, the coactivator binding (% of control) is 66.3%.

In the case of `CCOC(=O)Cc1csc(NC(=O)CSc2nnc(-c3cccnc3)n2Cc2ccco2)n1`, the coactivator binding (% of control) is 114%.

Consider `CCC(C(=O)NC1CCCC1)N(C(=O)c1snc(C(N)=O)c1N)c1ccc2c(c1)OCCO2` (stereo not given), for which the coactivator binding (% of control) is 244% [fluorescence artefact?] (active).

For `O=C(O)CSc1nccn1-c1cccc(Cl)c1`, the coactivator binding (% of control) is 100%.

For `CCOc1ccccc1NC(=O)C1CCCN(C(=O)Nc2ccccc2)C1` (stereo not given), the coactivator binding (% of control) is 92.4%.

Consider `Cc1cc(C)nc(-n2nc(C)cc2NC(=O)c2ccc(Br)o2)n1`, for which the coactivator binding (% of control) is 427% (active).

`CCC(C)(C(=O)NC1CCCCC1)N(C)C(=O)c1ccc2c(c1)OCO2` (stereo not given): the coactivator binding (% of control) is 107%.

Take `O=C(Nc1nc2ccc(S(=O)(=O)N3CCCC3)cc2s1)C1CCCO1` (stereo not given): the coactivator binding (% of control) was 103%.

`Nn1cnnc1N/N=C/c1cc([N+](=O)[O-])c(Cl)cc1Cl`: the coactivator binding (% of control) was 600% [fluorescence artefact?] (active).

Take `O=C(Cn1nnc(-c2ccc(CN3CCOCC3)cc2)n1)NC1CCCCC1`: the coactivator binding (% of control) was 123%.

Turning to `CCCn1c(SCC(=O)Nc2cccc(C(=O)OCC)c2)nnc1-c1ccoc1C`, the coactivator binding (% of control) is 97.2%.

As for `CC(Oc1ccc(Cl)cc1)C(=O)Nc1ncccn1` (stereo not given), the coactivator binding (% of control) was 220% (active).

On to `CCOC(=O)c1ccc2c(c1)nc(C)n2CC`, for which the coactivator binding (% of control) was 89.8%.

On to `CSc1nnc2c(n1)OC(c1cn(C)c3ccccc13)N(C(C)=O)c1ccccc1-2` (stereo not given), for which the coactivator binding (% of control) was 120%.

Take `CCOc1ccc(CC(=O)Nc2ccc(S(=O)(=O)Nc3cc(C)on3)cc2)cc1OCC`: the coactivator binding (% of control) was 311% [fluorescence artefact?] (active).

On to `O=c1[nH][nH]c(C(F)(F)F)c1C=NCc1ccccc1Cl`, for which the coactivator binding (% of control) is 109%.

Regarding `CCOc1ccc(S(=O)(=O)NCC2CCCO2)cc1` (stereo not given), the coactivator binding (% of control) is 97.5%.

With `CN(C)c1ccc(CNC2C3CC4CC(C3)CC2C4)cc1` (stereo not given), the coactivator binding (% of control) is 105%.

Regarding `O=C(OC1CCCCC1=O)c1cccc(S(=O)(=O)NCc2ccccc2)c1` (stereo not given), the coactivator binding (% of control) is 96.6%.

Turning to `Cc1cc(NC(=O)CCC(=O)N(CC(=O)NCC2CCCO2)c2ccccc2C)no1` (stereo not given), the coactivator binding (% of control) was 101%.

Turning to `CCSc1nc(-c2ccc(OC)cc2)cc(-c2ccc(OC)cc2)c1C#N`, the coactivator binding (% of control) was 371% [fluorescence artefact?] (active).

As for `CCn1c(CNC(=O)c2ccccc2)nnc1SCC(=O)N1CCN(c2ccccc2)CC1`, the coactivator binding (% of control) was 106%.

`CCOc1ccc(-n2c(N)c(C(=O)NCC3CCCO3)sc2=S)cc1` (stereo not given): the coactivator binding (% of control) is 99.2%.

Consider `N#CC(=C1CCCC1)c1nc(-c2ccc(Cl)cc2)cs1`, for which the coactivator binding (% of control) was 103%.

Take `O=C(NCCCN1CCCCCC1)C1CC(=O)N(C2CCCC2)C1` (stereo not given): the coactivator binding (% of control) was 688% [fluorescence artefact?] (active).

As to `c1ccc(-c2noc(-c3cccs3)n2)nc1`, the coactivator binding (% of control) is 118%.

In the case of `CCOC(=O)C1=C(c2ccccc2)O/C(=C(/C(=O)OC)C(F)(F)F)S1`, the coactivator binding (% of control) is 360% [fluorescence artefact?] (active).

As to `CCCc1nc(NCc2ccc3c(c2)OCO3)c2nnn(Cc3ccccc3Cl)c2n1`, the coactivator binding (% of control) was 118%.

Turning to `Cc1c(-c2ccccc2)nc(N)c(C#N)c1-c1cccs1`, the coactivator binding (% of control) is 155%.

In the case of `CCCCCN1CC(O)=C(c2nc(-c3ccc(Cl)cc3)cs2)C1=N`, the coactivator binding (% of control) is 293% [fluorescence artefact?] (active).

On to `Cc1cc(C)c2nc(N3CCCC3)c(C#N)cc2c1`, for which the coactivator binding (% of control) is 101%.
